# Pf growth 48h: inhibits P. falciparum growth in the first generation, 48 h; P. falciparum luciferase growth in erythrocytes, 48 h; hit rate 5.9% among 310,000; Potency, µM (series often up to 28.7 µM), most hits filed as inhibitors; AID 504832
#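 Luminescence readout; reporter = integrated firefly luciferase in P. falciparum. RBC culture at 2% hematocrit, 0.1% parasitemia final, 37 C/5% CO2; decreased signal taken as growth inhibition.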
# Shiga toxin inh: inhibitors of Shiga toxin in Vero cells. hit rate 9.2% among 290,000. Vero cells, Shiga toxin protein synthesis inhibition reporter. inhibition, % at 38.7 µM; in the data active = inhibition mostly above about 28%, no sharp cut-off; inactive = mostly below about 43%
# CHX counter: counter-screen hit for Shiga toxin inhibitors, cycloheximide. cell reporter, cycloheximide protein synthesis inhibition counterscreen. max response, %. hit rate 12% among 300,000; in the data active = max response mostly above about 13%, no sharp cut-off; inactive = mostly below about 14%; note: read at 38.3 µM for the half of the compounds with a filed dose
# LmPK inhibitor: inhibitors of Leishmania mexicana pyruvate kinase; Q27686; purified LmPK, Kinase-Glo ATP luminescence, 1 h; Potency, µM (doses to about 57.5 µM), usual class: inhibitors; hit rate 0.37% among 290,000; AID 1721
# Target sequence (Q27686 whole entry, looked up): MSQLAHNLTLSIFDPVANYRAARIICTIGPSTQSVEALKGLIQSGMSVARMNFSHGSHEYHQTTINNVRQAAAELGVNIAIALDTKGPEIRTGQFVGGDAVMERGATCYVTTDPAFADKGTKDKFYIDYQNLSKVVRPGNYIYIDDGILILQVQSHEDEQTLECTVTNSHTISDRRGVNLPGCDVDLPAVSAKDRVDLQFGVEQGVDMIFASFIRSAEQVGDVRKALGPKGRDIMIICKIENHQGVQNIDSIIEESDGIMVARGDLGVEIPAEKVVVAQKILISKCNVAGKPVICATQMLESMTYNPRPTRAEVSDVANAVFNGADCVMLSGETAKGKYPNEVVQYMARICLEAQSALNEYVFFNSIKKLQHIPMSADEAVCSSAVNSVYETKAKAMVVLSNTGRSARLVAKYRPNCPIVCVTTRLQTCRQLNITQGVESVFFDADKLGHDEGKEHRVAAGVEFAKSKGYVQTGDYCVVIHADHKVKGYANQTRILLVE
#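 ATP generated from ADP (0.1 mM) and PEP (0.5 mM) by 0.1 nM LmPK over 1 h at room temperature (pH 7.2 imidazole buffer) was detected by coupled luciferase luminescence. Values were normalized to uninhibited and no-enzyme wells.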
# Pf growth 96h: P. falciparum growth inhibition at 96 hour, primary screen for plastid delayed-death inhibitors; AID 504834; Potency, µM (highest dose often 28.7 µM), hits mostly inhibitors; hit rate 6.9% among 320,000; P. falciparum luciferase reporter growth, 96 h
#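 96 h incubation, 37 C, 5% CO2, of luciferase-reporter P. falciparum-infected RBCs (2% hematocrit, 0.05% parasitemia final) with test compounds; endpoint luminescence.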
# A number is an active result; - = inactive; ? = inconclusive; . = no result given. This is a sample that favours compounds with a hit; in the whole collection about 22% have one here. Unless noted, calls come from the whole dose curve; as a rule, active = well fitted inhibition curve with a large enough effect; inconclusive = small, poorly fitted or top-dose-only effect, or another doubt; inactive = no such curve, though single readings can be large or run the other way.
SMILES,Pf growth 48h,Shiga toxin inh,CHX counter,LmPK inhibitor,Pf growth 96h
CCOC(=O)C1CCCN(c2ncnc3c2oc2ccccc23)C1 (stereo not drawn),-,-,17,-,-
NC(=O)c1cc([N+](=O)[O-])ccc1N1CCN(Cc2ccccc2)CC1,-,-,-,-,-
COc1ccccc1CNC(=S)Nc1ccc2nc(N3CCN(C)CC3)cc(C)c2c1,6.6µM,-,-,-,-
Cc1ccnc2nc(C(=O)Nc3nc4ccccc4s3)nn12,-,62.0,44.7,-,-
CS(=O)(=O)N1CCC(C(=O)Nc2cccc(Cl)c2Cl)CC1,-,-,-,-,?
Cc1ccc2cc(CCNC(=O)c3ccco3)c(=O)[nH]c2c1,-,63,31,-,.
COCCNC(=S)Nc1ccc2nc(N3CCN(C)CC3)cc(C)c2c1,-,-,-,-,-
COc1ccc(C2C=C(C34CC5CC(CC(C5)C3)C4)NC(=S)N2)cc1OC (stereo not drawn),?,-,-,-,9.3µM
CCOC(=O)Cn1c(=O)c2c(nc(Br)n2Cc2ccccc2)n(C)c1=O,-,-,-,-,.
CCC(=O)N1CCC2(CC1)Oc1ccc(F)cc1C(=O)C21CC(c2ccccc2)=NO1 (stereo not drawn),-,-,-,-,?
O=C(CNC(=O)c1sc2ccccc2c1Cl)NCc1cccnc1,?,-,-,-,?
Cn1c(Nc2ccc(F)cc2)nc2ccccc21,-,-,-,-,-
Cn1c(NN)nc2c1c(=O)n(Cc1ccccc1)c(=O)n2C,11.7µM,-,-,-,-
COC(=O)C1=CO[C@@H](C)[C@@H]2CN3CCc4c([nH]c5ccccc45)[C@@H]3C[C@H]12,.,-,-,.,.
COc1ccc2[nH]c3c(N4CC(C)OC(C)C4)ncnc3c2c1 (stereo not drawn),.,-,-,-,?
Cc1ccccc1N1CCN(C2CCCN(C(=O)c3cn4cccc(C)c4n3)C2)CC1 (stereo not drawn),?,-,-,-,?
COc1ccc(S(=O)(=O)Nc2c(O)c3ccccc3oc2=O)cc1,-,69,15,-,-
CCCCC(=O)NC1(C(F)(F)F)C(=O)N(CC(C)C)C2=C1C(=O)CC(C)(C)C2 (stereo not drawn),-,44,-,-,-
COc1ccccc1/C=C1/C(=N/O)C2CCN1CC2,11.7µM,-,-,-,-
CCc1cccc(N(C(=O)c2csnn2)C(C(=O)NC2CCCCC2)c2ccncc2)c1 (stereo not drawn),-,-,-,-,-
O=c1[nH]c(SCc2ccccc2)nc2[nH]ncc12,-,28,-,-,-
Cc1ccc2[nH]c3c(c2c1)CN(C(=O)CN1CCCc2ccccc21)CC3,4.15µM,68.9,19.4,-,4.65µM
CC1CCc2sc(C(=O)NC(C)C3CCCO3)cc2C1 (stereo not drawn),-,87.5,39.5,-,-
CCc1nc(-c2ccc(OC)c(OC)c2)cc2cc(OC)c(OC)cc12,-,-,-,-,9.28µM
Fc1cnc(N2CCN(c3ccccc3)CC2)nc1N1CCN(c2ccccc2)CC1,13.1µM,-,-,-,-
SMILES,Pf growth 48h,Shiga toxin inh,CHX counter,LmPK inhibitor,Pf growth 96h
CN1C(=O)N(CC(=O)Nc2sccc2C(N)=O)C(=O)C12CCCCC2,-,.,.,.,?
Cc1ccc(-n2nc(C)c3c(C(=O)OCC(=O)N(C)C4CCS(=O)(=O)C4)cc(-c4ccccc4)nc32)cc1 (stereo not drawn),-,-,-,-,-
Cc1cc(C)nc(SCC(=O)c2ccc(O)cc2O)n1,.,-,-,-,-
CCC[N+]12CCC(CC1)C(C(O)(c1ccccc1)c1ccccc1)C2 (stereo not drawn),?,-,-,-,5.2µM
Cc1ccc2c(c1)C(O)(CC(=O)/C=C/C=C/c1ccccc1)C(=O)N2 (stereo not drawn),-,-,27,-,?
CCN(CC)S(=O)(=O)c1ccc2[nH]cc(C(=O)NCCCN3CCCCC3C)c(=O)c2c1 (stereo not drawn),10.4µM,-,-,-,.
Cc1ccc(CNc2ccccc2C(=O)O)s1,-,-,-,-,-
COc1ccc(CCCc2nnc(SCC(=O)Nc3ccccc3F)o2)cc1,-,-,-,-,-
Cc1c(C(=O)Nc2ccc(Cl)cc2)c2ccccn2c1C(=O)c1ccccc1,?,-,-,-,?
CC[C@H](C)[C@H](N)C(=O)N[C@H]1CCC(=O)NCC(C(=O)N[C@@H](Cc2ccc(O)cc2)C(=O)N[C@@H](CCCNC(=N)N)C(=O)N[C@@H](CC(C)C)C(=O)N[C@@H](CCCNC(=N)N)C(=O)N[C@@H](Cc2ccc(O)cc2)C(N)=O)NC(=O)[C@@H]2CCCN2C(=O)[C@@H](NC(=O)[C@@H](N)[C@@H](C)CC)CCC(=O)NCC(C(=O)N[C@@H](Cc2ccc(O)cc2)C(=O)N[C@@H](CCCNC(=N)N)C(=O)N[C@@H](CC(C)C)C(=O)N[C@@H](CCCNC(=N)N)C(=O)N[C@@H](Cc2ccc(O)cc2)C(N)=O)NC(=O)[C@@H]2CCCN2C1=O (stereo partly drawn),.,-,-,.,.
O=C(O)c1ccccc1C(=O)NCc1ccc2c(c1)OCO2,-,-,-,-,-
CCOCCCNC(=O)C(NC(=O)Cc1cccs1)c1ccc(OC)cc1 (stereo not drawn),-,-,-,-,-
CC(NC(=O)c1cc(Br)cs1)C1CCCO1 (stereo not drawn),-,-,-,-,13.1µM
CCCc1cc(C(=O)NNC(=S)NCC2CCCO2)cs1 (stereo not drawn),-,-,14,-,-
Cc1cc(N2CCN(C)CC2)nc2ccc(NC(=O)c3ccc(Br)o3)cc12,1.65µM,101.3,26.0,-,-
CC(C)=CCCC(C)CN1CCC(N2CCC(C(=O)N3CCOCC3)CC2)CC1 (stereo not drawn),?,-,-,-,-
CS(=O)(=O)N(Cc1ccc(Cl)cc1)c1ccc(C(=O)N/N=C/c2cc3ccccc3nc2Cl)cc1,-,-,-,-,-
CC/C(=C\C(=O)c1cccnc1)Nc1ccc(C)c(C)c1,?,52,17,-,?
Cc1ccc(-n2nc3c(N4CCC(C(=O)NCc5cccc(F)c5)CC4)nnc(C)c3c2C)cc1,?,-,-,-,4.1µM
CCOC(=O)C1(c2ccccc2)CCN(CCC(C#N)(c2ccccc2)c2ccccc2)CC1,1.9µM,.,.,.,1.9µM
Cc1cc(C)n(-c2ccc(Cl)c(C(=O)Nc3ccc(-c4nnc5n4CCCCC5)cc3)n2)n1,?,-,-,-,8.3µM
Cc1nn(-c2ccccc2)c(Cl)c1/C=N/NC(=O)c1ccnn1C,-,106.6,34.2,-,-
Cc1cnc(C(=O)OCC(=O)c2ccc[nH]2)cn1,?,.,.,.,-
CN1C(=O)N(CC(=O)Nc2nccs2)C(=O)C12CCCCC2,-,.,.,.,-
Cc1onc(-c2ccccc2Cl)c1C(=O)Nc1ccc(CN2CCCC2)cc1,?,-,-,-,.
SMILES,Pf growth 48h,Shiga toxin inh,CHX counter,LmPK inhibitor,Pf growth 96h
C(=N\Nc1nc(-c2ccccc2)cs1)/c1ccco1,-,60.6,38.2,-,-
O=C(c1cc2ccccc2[nH]1)N(Cc1cccnc1)CC1CCCN(C2CCCCC2)C1 (stereo not drawn),10.4µM,-,14.7,-,?
Cc1ccc(S(=O)(=O)NC(=O)Nc2ccc(N(C)C)cc2)cc1,0.74µM,54,55,-,0.47µM
Nc1nc2ccccc2[nH]1,-,-,-,-,-
CC(C)(C)OC(=O)N1CCC(CNC(=O)c2ccc(F)cc2)CC1,1.7µM,-,-,-,-
CCOC(=O)CSc1nc2cc(C(=O)OC)ccc2c(=O)n1CCN1CCOCC1,-,-,-,-,?
